PubChem BioAssay (NCATS)
Several values for one entry are separate records, joined by “and”; a condition that tells them apart may be missing. Equal values may be shown once. Inconclusive results are not listed. Activity calls are given as the source filed them. Calls follow the shape of the dose curve; as a rule, active = well fitted curve in the direction sought with a large enough effect; inconclusive = small, poorly fitted or top-dose-only effect, or another doubt; inactive = no such curve, though single readings can be large; an effect the other way counts as inactive or inconclusive.

biological target: Cytochrome P450 3A4 (Homo sapiens) (UniProt P08684); assay: qHTS Assay for Activators of Cytochrome P450 3A4 (AID 885); details: recombinant CYP3A4, Luciferin-PPXE luminescence, 60 min; series mostly up to 57.1 µM; also: nearly all actives have a fitted effect of over 65% in size
Sequence (P08684 whole entry, looked up): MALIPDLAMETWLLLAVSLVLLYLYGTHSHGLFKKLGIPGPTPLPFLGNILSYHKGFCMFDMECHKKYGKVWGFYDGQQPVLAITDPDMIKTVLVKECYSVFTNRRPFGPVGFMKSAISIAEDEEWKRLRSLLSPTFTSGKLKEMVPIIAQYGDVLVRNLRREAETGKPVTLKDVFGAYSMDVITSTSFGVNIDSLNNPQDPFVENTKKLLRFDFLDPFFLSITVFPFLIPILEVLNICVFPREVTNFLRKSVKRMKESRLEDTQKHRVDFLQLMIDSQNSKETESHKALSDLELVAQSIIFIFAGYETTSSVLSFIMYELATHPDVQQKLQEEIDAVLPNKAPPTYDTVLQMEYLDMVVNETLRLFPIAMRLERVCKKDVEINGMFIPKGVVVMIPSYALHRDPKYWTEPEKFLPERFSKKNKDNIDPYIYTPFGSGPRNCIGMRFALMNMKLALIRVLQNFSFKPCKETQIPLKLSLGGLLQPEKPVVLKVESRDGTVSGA
Outline: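 Human CYP3A4 dealkylates Luciferin-PPXE to luciferin, which luciferase detection converts to light. Substrate was at its KM (25uM), buffer 200mM KPO4, reaction 60 min at RT.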

Activity change, positive = activation, inactive:
C#CCCCO/N=C1/C[C@@H](O)[C@@H](O)[C@@H]2[C@@H]3C(=O)N(C4CCCCC4)C(=O)[C@H]3CC[C@H]12 -57% [at 11.4 µM], COc1ccc(COC(=O)N/N=C2/C[C@@H](O)[C@@H](O)[C@@H]3[C@@H]4C(=O)N(c5cccc(Oc6ccccc6)c5)C(=O)[C@H]4CC[C@@H]23)cc1 -30.5% [at 11.4 µM], CO[C@H]1COC(=O)C/C=C\[C@H](C)COC(=O)[C@@H](OCc2ccccc2)/C=C\[C@@H]1C -41.2% [at 11.4 µM], C/C(CCN1CCCCc2nc(C)c(C)cc21)=N\OC[C@@H](C)[C@H](OCc1ccccc1)C(C)C -49.2% [at 11.4 µM], CC(C)=CCC/C(C)=C/CO/N=C1/[C@H]2O[C@@H]2[C@@H](O)[C@H]2[C@H]1CCn1c(=O)n(Cc3cc4c(cc3Cl)OCO4)c(=O)n12 -56.5% [at 11.4 µM], C/C(CCN1CCc2nc(-c3ccccc3)c(-c3ccccc3)cc2C1)=N\O[C@@H](C)c1cn([C@H](CO)Cc2ccccc2)nn1 -54.2% [at 11.4 µM] and -52.4% [at 11.4 µM], COc1ccc(-c2ccc3c(n2)CCCN3C[C@H](O)CN2CCCc3nc(-c4ccc(Br)cc4)ccc32)cc1 -31.9% [at 11.4 µM], CCCNC(=O)OC[C@@H]1O[C@H](CCON=C(C)C)C=C[C@@H]1Oc1ccc(OC)cc1 -58.2% [at 11.4 µM], C/C(CCN1CCc2nc(-c3ccccc3)c(-c3ccccc3)cc2C1)=N\O[C@@H](C)c1cc(-c2c(C)cc(C)cc2C)no1 -63.5% [at 11.4 µM], C/C(CCN1CCc2nc(-c3ccccc3)c(-c3ccccc3)cc2C1)=N\O[C@@H](C)CN1CCCc2nc(C)c(C)cc21 -58.8% [at 11.4 µM], C=CC[C@@H]1C=C[C@@H](O/N=C\C[C@@H]2C=C[C@H](OC(C)=O)[C@H](COC(C)=O)O2)[C@@H](CO)O1 -49.3% [at 11.4 µM], CCN1C(=O)[C@H]2[C@H]3[C@H](O)[C@H](O)C/C(=N/O[C@@H](C)c4cn([C@H](CO)Cc5ccccc5)nn4)[C@@H]3CC[C@@H]2C1=O -35.2% [at 11.4 µM] and -33% [at 11.4 µM]

biological target: Cytochrome P450 2D6 (Homo sapiens) (UniProt P10635); assay: qHTS Assay for Inhibitors and Substrates of Cytochrome P450 2D6 (AID 891); details: recombinant CYP2D6, luciferin-ME EGE luminescence; series mostly up to 11.4 µM; also: nearly all actives have a fitted effect of over 60% in size; also: potency is read from the fitted curve at half-maximal effect
Sequence (P10635 whole entry, looked up): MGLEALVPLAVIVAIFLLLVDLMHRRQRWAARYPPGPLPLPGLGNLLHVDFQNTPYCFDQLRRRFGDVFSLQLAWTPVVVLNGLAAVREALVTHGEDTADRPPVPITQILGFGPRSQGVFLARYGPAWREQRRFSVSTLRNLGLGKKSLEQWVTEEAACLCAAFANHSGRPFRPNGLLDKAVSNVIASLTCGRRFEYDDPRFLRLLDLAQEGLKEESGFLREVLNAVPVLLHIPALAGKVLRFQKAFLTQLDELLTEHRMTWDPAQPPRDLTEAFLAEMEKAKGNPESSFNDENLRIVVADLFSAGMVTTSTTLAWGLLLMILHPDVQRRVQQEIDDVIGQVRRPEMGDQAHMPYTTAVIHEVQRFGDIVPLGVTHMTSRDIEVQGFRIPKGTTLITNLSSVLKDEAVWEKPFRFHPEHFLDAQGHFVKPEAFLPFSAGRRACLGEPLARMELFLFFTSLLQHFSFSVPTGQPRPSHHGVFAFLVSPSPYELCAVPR
Outline: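 Luminescent read-out of luciferin formed by 5 nM human CYP2D6 demethylating 30 uM Luciferin-ME EGE (Km level) over 60 min at room temperature after NADPH regeneration addition. Data normalized to full inhibition by 1.43 uM quinidine.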

Potency, active:
CC(=O)OC[C@@H]1O[C@@H](O/N=C2/C[C@@H](O)[C@@H](O)[C@@H]3[C@H]4C(=O)N(c5ccc(F)cc5F)C(=O)[C@@H]4CC[C@H]23)[C@H](OC(C)=O)[C@H](OC(C)=O)[C@@H]1OC(C)=O 3.16 µM, CC(C)c1ccc2c(c1)CC[C@@H]1[C@@](C)(CN)CCC[C@@]21C 1 µM, CCOC(=O)CCN1C(=O)[C@H]2[C@H]3[C@H](O)[C@H](O)C/C(=N/O[C@@H]4O[C@@H](COC(C)=O)[C@@H](OC(C)=O)[C@@H](OC(C)=O)[C@H]4OC(C)=O)[C@H]3CC[C@@H]2C1=O 3.16 µM, CC(=O)OC[C@@H]1O[C@H](C/C=N\O[C@@H]2O[C@H](COC(C)=O)[C@@H](OC(C)=O)[C@H](OC(C)=O)[C@H]2OC(C)=O)C=C[C@@H]1OC(C)=O 3.98 µM, CCN1C(=O)[C@H]2[C@H]3[C@H](O)[C@H](O)C/C(=N/O[C@@H]4O[C@H](COC(C)=O)[C@@H](OC(C)=O)[C@H](OC(C)=O)[C@H]4OC(C)=O)[C@@H]3CC[C@@H]2C1=O 3.98 µM, CC(=O)OC[C@@H]1O[C@@H](O/N=C2/C[C@@H](O)[C@@H](O)[C@@H]3[C@@H]4C(=O)N(Cc5ccccc5)C(=O)[C@H]4CC[C@@H]23)[C@H](OC(C)=O)[C@H](OC(C)=O)[C@@H]1OC(C)=O 3.98 µM, CCOC(=O)CCN1C(=O)[C@H]2[C@H]3[C@H](O)[C@H](O)C/C(=N/O[C@@H]4O[C@@H](COC(C)=O)[C@@H](OC(C)=O)[C@@H](OC(C)=O)[C@H]4OC(C)=O)[C@@H]3CC[C@@H]2C1=O 3.16 µM, CC(=O)OC[C@H]1O[C@@H](ON=C(C)C)[C@H](OC(C)=O)[C@@H](OC(C)=O)[C@H]1OC(C)=O 3.16 µM, CC(=O)OC[C@H]1O[C@@H](O/N=C\[C@@H](C)[C@H](OCc2ccccc2)C(C)C)[C@H](OC(C)=O)[C@@H](OC(C)=O)[C@H]1OC(C)=O 3.98 µM, CO/N=C(\C)CCN1CCCc2nc(C)c(C)cc21 3.98 µM, CC(=O)OC[C@@H]1O[C@@H](O/N=C2/C[C@@H](O)[C@@H](O)[C@@H]3[C@@H]4C(=O)N(Cc5ccccc5)C(=O)[C@H]4CC[C@H]23)[C@H](OC(C)=O)[C@H](OC(C)=O)[C@@H]1OC(C)=O 3.16 µM, CCc1cc2c(nc1CC)CCN(CC/C(C)=N/O[C@@H]1O[C@H](COC(C)=O)[C@H](OC(C)=O)[C@H](OC(C)=O)[C@H]1OC(C)=O)C2 3.98 µM, CC(C)[C@H](NC(=O)OC(C)(C)C)[C@@H](O)CC(=O)OC(C)(C)C 3.16 µM

Potency, inactive:
CC(C)=CCC/C(C)=C/CO/N=C1/C[C@@H](O)[C@@H](O)[C@@H]2[C@@H]3C(=O)N(C[C@@H]4CCCO4)C(=O)[C@H]3CC[C@@H]12, O=C1[C@@H]2[C@H]3[C@H](O)[C@H](O)C/C(=N/OCc4ccccc4)[C@@H]3CC[C@H]2C(=O)N1c1ccc(F)cc1F, CO[C@@H]1COC(=O)CC=C[C@@H](C)[C@@H]2C=C[C@H](O)[C@@H](COC(=O)[C@H](C)NC(=O)CC=C[C@H]1C)O2, CCOC(=O)N/N=C1/C[C@@H](O)[C@@H](O)[C@@H]2[C@@H]3C(=O)N(Cc4ccccc4)C(=O)[C@H]3CC[C@@H]12, CC(C)=NOC[C@@H](O)COCc1ccco1, C#CCCCO/N=C1/[C@H]2O[C@@H]2[C@@H](O)[C@H]2[C@H]1CCn1c(=O)n(C)c(=O)n12, CO[C@@H]1COC(=O)C/C=C\[C@H](C)COC(=O)[C@H](C)NC(=O)C/C=C\[C@H]1C, CO[C@H]1COC(=O)CCC[C@H](C)[C@H](OC)COC(=O)C/C=C\[C@@H]1C, CCOC(=O)CCN1C(=O)[C@H]2[C@@H]3[C@H](O)[C@H](O)CC(=O)[C@H]3CC[C@H]2C1=O, CO[C@@H]1COC(=O)CCC[C@@H](C)[C@H](OC)COC(=O)CCC[C@H]1C, O=C(N/N=C1/C[C@@H](O)[C@@H](O)[C@@H]2[C@@H]3C(=O)N(Cc4ccccc4)C(=O)[C@H]3CC[C@H]12)OCc1ccccc1, COC(=O)C/C=C\[C@@H](C)[C@@H](/C=N\OC[C@@H](O)COCc1ccco1)OC, CCN1C(=O)[C@H]2[C@@H]3[C@H](O)C=CC(=O)[C@H]3CC[C@H]2C1=O, CC(C)=CCC/C(C)=C/CO/N=C1/C[C@@H](O)[C@@H](O)[C@@H]2[C@@H]3C(=O)N(C(C)(C)C)C(=O)[C@H]3CC[C@H]12
